# ± gives the standard deviation.
# Assays:
# Details in all cases: modulator concentration 10 µM
# [1] = test system: RAW-Dual (murine macrophage reporter line); experiment: NF-kB reporter (SEAP) activity fold change vs agonist alone; higher = enhanced NF-kB activity
# Procedure, shortened: (§1)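 Overnight stimulation with a PRR agonist followed pre-incubation for 1 hour at 37 °C with compound at 10 μM final. This was done in RAW-Dual murine macrophage reporter cells seeded at 50 000 per well in 384-well plates. NF-κB (SEAP, QUANTI-Blue absorbance at 620 nm) and IRF (Lucia luciferase, QUANTI-Luc luminescence) were read from the supernatant. Each reporter's fold change relative to the mean agonist-only control on the same plate was averaged over replicate plates.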
# [2] = test system: RAW-Dual (murine macrophage reporter line); experiment: IRF reporter (Lucia luciferase) activity fold change vs agonist alone; higher = enhanced IRF activity
# Procedure, shortened: as §1
# [3] = test system: RAW-Dual (murine macrophage reporter line); experiment: viability score (confluency relative to resting cells, overnight) (fraction); higher = more viable, active = viable (0.7 or more)
# Procedure, shortened: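 RAW-Dual macrophages in 384-well plates were incubated overnight with compound, final concentration 10 μM. Confluency images from IncuCyte were processed in IncuCyte software into two masks covering all imaged wells. The viability score is each well's confluency relative to resting cells, and a compound met the cutoff when both masks exceeded 70% of resting cells.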
# [4] = agonist: CpG ODN 1826 0.5 ug/mL
Compound,"NF-kB reporter [1, 4]",NF-kB reporter ([1]; agonist: LPS 0.1 ug/mL),NF-kB reporter ([1]; agonist: MPLA […]),IRF reporter ([2]; agonist: 3'3'-cGAMP 10 ug/mL),IRF reporter ([2]; agonist: LPS 0.1 ug/mL),IRF reporter ([2]; agonist: MPLA […]),viability score [3]
CN1CCN(c2ccc3nc(-c4c(N)c5c(F)cccc5[nH]c4=O)[nH]c3c2)CC1,0.277 ± 0.1,1.19 ± 0.35,1.39 ± 0.59,0.0238 ± 0.0011,0.491 ± 0.07,0.197 ± 0.015,0.799 (active)
CN(C)CC/C=C1\c2ccccc2COc2ccccc21.Cl,0.888 ± 0.038,1.06 ± 0.15,1.36 ± 0.096,0.434 ± 0.02,0.73 ± 0.14,0.876 ± 0.3,1.01 (active)
Cc1[nH]c2ccc(Br)cc2c(=O)c1CN1CCCCC1,0.828 ± 0.092,0.97 ± 0.054,0.899 ± 0.054,0.951 ± 0.035,1.25 ± 0.17,0.92 ± 0.091,1 (active)
Cc1cnc(Nc2ccc(OCCN3CCCC3)cc2)nc1Nc1cccc(S(=O)(=O)NC(C)(C)C)c1,0.769 ± 0.17,1.81 ± 0.14,2.74 ± 0.12,0.0927 ± 0.014,0.0391 ± 0.0087,0.064 ± 0.028,0.0864 (inactive)
O=C(CSc1nc(-c2ccccc2)c(-c2ccccc2)o1)N1CCOCC1,1.03 ± 0.081,1.02 ± 0.079,0.903 ± 0.054,0.954 ± 0.045,1.31 ± 0.11,1.2 ± 0.12,0.996 (active)
Cc1cc2nc(SCc3cc4c(cc3Cl)OCO4)[nH]c2cc1C,0.749 ± 0.065,0.976 ± 0.047,0.91 ± 0.094,0.636 ± 0.042,1.2 ± 0.083,1.25 ± 0.12,1.01 (active)
Cn1cnc2cc(NCc3nc4ccccc4n3C)ccc21,0.818 ± 0.065,1.03 ± 0.078,1.01 ± 0.039,0.955 ± 0.17,1.03 ± 0.15,1.03 ± 0.24,1 (active)
COc1ccc(Cl)cc1C(=O)N1CCC(S(=O)(=O)c2nncn2C)CC1,0.944 ± 0.051,1.04 ± 0.11,0.858 ± 0.038,1 ± 0.052,1.19 ± 0.085,1.11 ± 0.29,0.994 (active)
O=C(O)CC(c1ccccc1)N1C(=O)c2ccccc2C1=O (stereo not given),0.999 ± 0.17,1.04 ± 0.13,0.963 ± 0.11,0.976 ± 0.044,1.24 ± 0.22,1.3 ± 0.21,1 (active)
O=C(O)c1ccc(NCn2nnc3ccccc32)cc1,1.05 ± 0.1,0.928 ± 0.12,1.03 ± 0.097,1 ± 0.032,1.37 ± 0.27,1.51 ± 0.23,1 (active)
CC1=C(C)CC2C(=O)N(c3ccccc3C)C(=O)C2C1 (stereo not given),0.797 ± 0.064,0.889 ± 0.068,1.06 ± 0.12,0.982 ± 0.045,1.35 ± 0.078,1.33 ± 0.15,1.01 (active)
O=C1c2cccc3c2[C@H](CCC3)CN1[C@@H]1CN2CCC1CC2 [Prestw-1783],0.953 ± 0.06,0.913 ± 0.13,0.788 ± 0.031,0.63 ± 0.024,0.824 ± 0.044,0.752 ± 0.08,0.995 (active)
Cc1ccc(S(=O)(=O)N2CCC2)cc1,1.03 ± 0.11,0.756 ± 0.097,1.07 ± 0.1,1.02 ± 0.047,1.37 ± 0.22,1.51 ± 0.39,1.02 (active)
O=C(COc1ccc(Cl)cc1)Nc1ccc(OC(F)(F)F)cc1,1.03 ± 0.069,1 ± 0.078,0.943 ± 0.043,0.989 ± 0.072,0.973 ± 0.1,0.88 ± 0.18,0.993 (active)
CNC1(C)C2CCC(C2)C1(C)C.Cl (stereo not given),0.914 ± 0.23,0.931 ± 0.058,0.961 ± 0.061,0.911 ± 0.078,1.1 ± 0.24,1.06 ± 0.12,1 (active)

# Source: the supplement of paper PMC10646978
